Source: PubChem BioAssay
CHRM1 PAM – potentiates human M1 receptor response to acetylcholine. CHO-K1 hM1, Fluo-8 calcium fluorescence, ACh EC20; 0% = ACh EC20, 100% = maximal ACh. 360,000 tested, 0.088% active. activation, % at 3 µM. P11229; in the data active = activation above about 19%, passing the limit was not always enough
Target sequence (P11229 whole entry, looked up): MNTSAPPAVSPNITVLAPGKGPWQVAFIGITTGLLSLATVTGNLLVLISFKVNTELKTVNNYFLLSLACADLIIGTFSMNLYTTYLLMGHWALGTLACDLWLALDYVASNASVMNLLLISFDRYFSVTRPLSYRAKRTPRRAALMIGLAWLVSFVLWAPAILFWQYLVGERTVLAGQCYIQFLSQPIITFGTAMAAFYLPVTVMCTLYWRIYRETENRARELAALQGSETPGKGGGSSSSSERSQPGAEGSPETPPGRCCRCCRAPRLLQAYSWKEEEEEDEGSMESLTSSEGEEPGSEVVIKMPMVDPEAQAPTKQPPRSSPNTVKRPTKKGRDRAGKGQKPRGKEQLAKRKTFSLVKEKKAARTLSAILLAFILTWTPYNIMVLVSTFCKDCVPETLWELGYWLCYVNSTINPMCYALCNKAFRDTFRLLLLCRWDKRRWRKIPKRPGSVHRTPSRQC
M1 PAM parental – M1 PAM counterscreen hit in parental CHO-K1 cells | ATP EC20, Fluo-8 calcium fluorescence; 0% at ATP EC20, 100% at ATP max | activation, % at 3 µM | 360,000 tested, 0.02% active | AID 602247;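 active = activation above the run cutoff, the mean activation of all test compounds plus 3 SD, cut at about 40% in these data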;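 also: peak over basal fluorescence ratio in a 140 s read after ATP addition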
M1 ag – agonists of human M1 muscarinic receptor | activation, % at 3 µM | AID 588814 | 360,000 tested, 0.33% active | P11229 | CHO-K1 hM1, Fluo-8 calcium fluorescence, agonist mode; 0% DMSO, 100% acetylcholine EC100;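 active = activation above the run's mean compound activation plus 3 SD, cut at about 16% in these data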;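 also: peak over basal fluorescence ratio within a 140 s kinetic read after compound addition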
CHO-K1 Ca ag – nonselective activator or artifact in parental CHO-K1 cells; Fluo-8 calcium fluorescence; scaled to maximal ATP response, vehicle zero; activation, % at 3 µM; 360,000 tested, 0.48% active; in the data active = activation above about 15%;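 also: untransfected CHO-K1 host cells lacking M1 receptor as counterscreen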
CHRM1 antagonist – antagonists of human M1 muscarinic receptor. CHO-K1 hM1, Fluo-8 calcium fluorescence, ACh EC80 antagonist. inhibition, % at 3 µM. 360,000 tested, 1.3% active;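 active = percent inhibition above its own plate's cutoff, namely the mean of that plate's compound wells plus 3 SD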;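 also: peak over basal fluorescence ratio during 140 s after agonist addition; 0% = ACh EC80 plus DMSO and 100% = DMSO alone without agonist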
CHO-K1 Ca antag – counter-screen for M1 antagonists: effect in parental CHO-K1 cells | ATP-induced calcium, Fluo-8 fluorescence | inhibition, % at 3 µM | 360,000 tested, 0.6% active | AID 602250;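 active = inhibition above a per-plate cutoff, the plate's mean sample inhibition plus 3 SD, cut at about 24% in these data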;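 also: 0% = DMSO plus EC80 ATP and 100% = DMSO alone without ATP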
* = called active by the depositor; . = not tested or not shown. Rows were chosen to be rich in hits. Some 2.3% of all compounds tested hit in one or more screens of this group.

SMILES	CHRM1 PAM	M1 PAM parental	M1 ag	CHO-K1 Ca ag	CHRM1 antagonist	CHO-K1 Ca antag
O=C(NCCCNC(=O)c1ccc(F)cc1)c1ccc(F)cc1	5.1	-21.1	-4.2	0.6	-9.5	5.7
CCOC(=O)C1=C(COC(=O)C2CC(=O)N(c3ccccc3CC)C2)NC(=O)NC1C (stereo not given)	1.5	16.6	-3.5	0.9	-11.0	1.5
CC(C)CC(=O)NC(=S)Nc1sc2c(c1C(N)=O)CCC2	-9.2	-16.1	1.0	-0.9	3.7	37.7*
CCCNC(=O)[C@@H]1CCCN1C(=O)C1CCN(S(=O)(=O)c2ccc(C)cc2)CC1	7.8	-0.1	-1.3	0.3	-4.8	-2.1
CC1CCN(Cc2ccc(NC(=O)CC3Oc4ccccc4NC3=O)cc2)CC1 (stereo not given)	-32.3	15.1	-12.2	1.2	98.7*	-1.1
CC1CCC(C(C)C)C(OC(=O)CSc2nc(N)cc(=O)[nH]2)C1 (stereo not given)	2.3	-8.3	-0.4	3.3	1.7	-4.2
CCCCn1c(N)c(N(CCOC)C(=O)c2cc(=O)[nH]c3ccccc23)c(=O)[nH]c1=O	1.9	-0.4	-4.6	0.5	-8.2	-14.0
O=C(Cn1cc(C(F)(F)F)ccc1=O)N1CCc2ccccc21	6.9	7.3	-0.2	0.2	-3.4	1.0
O=C(O)Cn1cc(C(=S)N2CCOCC2)c2ccccc21	27.0*	-5.7	2.3	0.2	-26.5	-22.5
O=S1(=O)C[C@H](N2CCCC2)[C@@H](COCc2ccccc2)N1	12.9	-7.8	9.6	-0.5	5.9	24.8*
Cc1ccc(/C=C/C(=O)Nc2sc3c(c2C#N)CCCC3)o1	14.3	-16.9	0.5	-0.9	-4.1	37.5*
COC(=O)C1=C(C)N(Cc2ccco2)C(=O)/C1=C\c1ccc([N+](=O)[O-])cc1	-2.7	18.9	4.1	16.7*	19.6	8.1
COc1cc(C=NN2CCCCC2)cc(OC)c1OC	-8.1	7.0	24.9*	0.5	5.4	0.5
O=[N+]([O-])c1ccc(S(=O)(=O)NCC(c2cccnc2)N2CCc3ccccc32)cc1 (stereo not given)	3.9	-0.9	-3.6	0.2	-7.0	-10.6
Nc1ncnc2c1ncn2[C@@H]1O[C@H](C(=O)Nc2cc(C(F)(F)F)cc(C(F)(F)F)c2)[C@@H](O)[C@H]1O	-9.9	-4.1	-1.9	0.1	2.9	0.4
COc1ccccc1CNc1nc(NCc2ccccc2SC)c2sccc2n1	-21.5	-2.4	-3.2	6.6	37.5*	14.0
NC(=S)N=Nc1ccc(O)cc1	-5.8	-2.4	0.1	0.3	7.0	-13.2
CCOC(=O)c1ccc(NC(=S)NC2CCCC2)cc1	-3.5	-11.8	-6.9	6.4	7.3	16.9
CN1C[C@@H]2C(c3ccc(C(F)(F)F)cc3)C3(c4cccnc4)CC2(C3)[C@H]1c1ccccc1 (stereo not given in full)	-32.2	22.3	-9.5	0.2	31.5*	-12.4
CC(C)Nc1nc(Cl)nc(Nc2ccccc2)n1	5.9	20.0	-6.9	-0.2	-16.6	-12.1
CC1(C)CC2CC(C)(CN2C(=S)Nc2ccccc2)C1 (stereo not given)	7.7	22.1	-4.8	15.7*	-4.5	-12.0
O=[N+]([O-])c1ccccc1/C=C/CN1CCCCC1CO (stereo not given)	-11.8	15.5	-6.9	1.2	9.2	-10.1
CCOC(=O)c1ccc(Oc2nc(NC)nc(SC)n2)cc1	14.7	10.8	1.4	-0.1	-16.5	-13.3
O=C(CN1C(=O)C(=O)c2ccccc21)NCCc1ccccc1	12.4	18.6	1.4	1.8	-10.3	-13.7
CCc1nonc1NC(=O)c1oc2ccc(C)cc2c1C	-9.2	-5.8	-5.2	-0.2	44.8*	0.8
SMILES	CHRM1 PAM	M1 PAM parental	M1 ag	CHO-K1 Ca ag	CHRM1 antagonist	CHO-K1 Ca antag
CCOC(=O)C1CCCN(C2=NC(=O)/C(=C/c3ccc(N(C)C)cc3)S2)C1 (stereo not given)	-1.5	0.6	24.4*	7.2	2.0	-6.4
CCC(=O)c1ccc(OC(=O)c2ccc(Br)o2)cc1	-12.0	0.2	80.6*	43.1*	10.9	-0.2
COc1ccccc1CNc1nc(NCc2ccccc2OC)c2sccc2n1	-17.9	11.5	-2.4	3.2	31.1*	1.0
CCN(CC)S(=O)(=O)c1ccc(NC(=O)Nc2cccc(C(F)(F)F)c2)cc1	-10.6	0.0	2.3	10.5	29.6*	27.8*
O=C(Nc1ccncc1)c1ccc(Cl)c(S(=O)(=O)N2CCCCC2)c1	-8.7	-0.4	3.0	9.4	-2.2	-1.3
CCn1nnnc1NCc1ccc(SC)cc1	-0.3	14.5	-8.5	0.3	-5.2	-2.4
O=C(/C=C/Nc1ccccc1)c1ccc(Oc2ncccn2)cc1	3.0	-6.8	-4.0	0.0	5.2	26.5*
Cc1sc(NC(=O)C2CCCO2)c(C(N)=O)c1C (stereo not given)	12.2	21.5	-3.1	0.3	-13.3	-12.4
CC1CCCN(CCOCCOc2ccc(Br)cc2Cl)C1 (stereo not given)	-26.6	19.2	-12.2	1.7	42.1*	-9.4
COC(=O)c1ccc(COc2ccc(/C=N/Nc3nc(C)cc(=O)[nH]3)cc2)cc1	5.0	12.5	-3.0	0.3	-9.8	-12.1
COc1cccc(C(=O)Nc2cc(C)ccc2NC(=O)COc2ccccc2)c1	-17.4	-1.8	-10.1	1.0	47.8*	-9.5
CC(C)C[C@H](NC(=O)c1nc[nH]c1C(=O)NCCCCCNC(=O)OC(C)(C)C)C(=O)OC(C)(C)C	-34.5	-20.7	-10.0	-0.9	60.5*	-5.0
O=C(N1CCN(CCO)CC1)N1c2ccccc2C=Cc2ccccc21	-14.9	27.8	-6.0	0.1	30.7*	-14.5
CCOC(=O)N1CCN(C(=O)COC(=O)c2ccc(S(=O)(=O)N(CC)CC)cc2)CC1	3.2	-10.4	-0.5	0.6	-2.0	-1.9
CCN(CC)CC(=O)N1c2ccccc2Sc2ccccc21	-27.7	3.1	-9.3	0.9	100.7*	-12.4
O=C(CCN1C(=O)C2C3C=CC(C4CC34)C2C1=O)Nc1ccc(Cl)cc1O (stereo not given)	4.0	-18.2	0.3	2.2	-1.5	6.2
CN(C(=O)c1ccccc1OCc1ccc(Cl)cc1)c1ccccc1	-22.8	16.0	-6.2	-0.1	74.9*	1.2
CCOC(=O)C1CCN(Cc2ccc(OCc3ccccc3)cc2)CC1	-29.2	18.7	-7.8	1.9	49.3*	-6.6
Cc1cc(NC(=O)CCC(=O)N(c2ccccc2)C(C(=O)NC2CCCC2)c2ccccc2F)no1 (stereo not given)	-0.3	6.2	-3.3	2.8	3.1	-13.5
COc1ccc(S(=O)(=O)N2CCCC2CNC(=O)C(=O)NC2CCCC2)cc1 (stereo not given)	9.8	10.2	-2.5	0.7	-23.3	-7.6
CCN(CC1CCCO1)C(=O)CCc1nnc(CCc2ccccc2)o1 (stereo not given)	5.5	3.8	-2.1	1.0	-6.3	5.9
CN(C)/C=N/c1nc2nccc(-c3ccc(F)cc3)n2n1	4.7	12.2	-10.7	-0.3	2.7	-11.1
Cc1ccc(/C=C/C(=O)NCc2cccs2)o1	4.2	6.7	-2.1	-0.2	3.6	-15.4
O=C(CCCCCn1c(=S)[nH]c2cc3c(cc2c1=O)OCO3)N1CCN(Cc2ccccc2)CC1	-6.6	-3.6	-4.9	1.6	18.6	4.8
